What all share (assay): Confirmatory Screen for Target Class Profiling of Small Molecule Inhibitors of Methyltransferases (AID 1745852); for activity change, negative = inhibition: % is set by controls: 0 for no effect and ±100 for the full control effect
Assay [1] addresses Catechol O-methyltransferase (Homo sapiens) (UniProt P21964). To be noted: MTase-Glo luminescence, SAH detection, recombinant enzyme; measured here: COMT max response; stronger effect = lower value.
Assay [2] addresses Guanidinoacetate N-methyltransferase (Homo sapiens) (UniProt Q14353). The note with it: MTase-Glo luminescence, SAH detection, recombinant enzyme; activity change, negative = inhibition: at 57.3 µM (top of the series) unless noted; series mostly up to 57.3 µM.
In assay [3] the target is Nicotinamide N-methyltransferase (Homo sapiens) (UniProt P40261). The note with it: MTase-Glo luminescence, SAH detection, recombinant enzyme; measured here: NNMT max response; stronger effect = lower value.
The target in assay [4] is Phenylethanolamine N-methyltransferase (Homo sapiens) (UniProt P11086). The note with it: MTase-Glo luminescence, SAH detection, recombinant enzyme; measured here: PNMT max response; stronger effect = lower value.

Calls of active or inactive are those of the source. Calls come from the whole dose curve.
Potency is the fitted concentration of half-maximal effect.

Phenylethanolamine N-methyltransferase (Homo sapiens), sequence (P11086 whole entry, looked up): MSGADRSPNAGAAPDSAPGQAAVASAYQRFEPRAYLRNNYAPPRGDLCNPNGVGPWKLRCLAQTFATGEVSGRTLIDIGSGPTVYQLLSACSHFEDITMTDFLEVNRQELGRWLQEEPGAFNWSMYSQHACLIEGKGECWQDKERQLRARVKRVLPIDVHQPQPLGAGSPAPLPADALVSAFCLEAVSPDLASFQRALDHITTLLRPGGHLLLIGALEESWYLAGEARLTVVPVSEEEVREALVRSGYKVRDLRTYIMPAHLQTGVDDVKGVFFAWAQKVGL
Catechol O-methyltransferase (Homo sapiens), sequence (P21964 whole entry, looked up): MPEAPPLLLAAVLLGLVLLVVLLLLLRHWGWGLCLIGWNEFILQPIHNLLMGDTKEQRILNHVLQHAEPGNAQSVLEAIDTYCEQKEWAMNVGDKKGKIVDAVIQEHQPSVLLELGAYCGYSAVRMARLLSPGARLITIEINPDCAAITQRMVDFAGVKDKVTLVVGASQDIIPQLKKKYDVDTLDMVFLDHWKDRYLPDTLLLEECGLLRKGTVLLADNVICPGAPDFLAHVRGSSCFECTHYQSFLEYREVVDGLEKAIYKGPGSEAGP
Nicotinamide N-methyltransferase (Homo sapiens), sequence (P40261 whole entry, looked up): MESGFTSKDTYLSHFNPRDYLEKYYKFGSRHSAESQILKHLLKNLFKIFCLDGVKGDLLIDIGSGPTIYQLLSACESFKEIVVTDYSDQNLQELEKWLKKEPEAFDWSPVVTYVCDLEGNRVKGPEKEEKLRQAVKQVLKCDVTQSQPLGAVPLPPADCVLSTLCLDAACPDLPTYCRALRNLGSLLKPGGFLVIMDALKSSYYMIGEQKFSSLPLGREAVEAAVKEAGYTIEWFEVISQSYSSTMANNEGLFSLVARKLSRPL

In the case of `CC(F)(F)CN1CCOc2c(nn(-c3ccccc3Cl)c2-c2ccc(Cl)cc2)C1=O`, the activity is -4.22% in assay [1], -32.3% in assay [3] and -3.99% in assay [4]. In addition, in assay [2], the activity change, negative = inhibition was determined as 0.516%.

With `CN(C)c1ccc(NC(=O)NS(=O)(=O)c2ccc(Cl)cc2)cc1`, the activity in assay [1] was -53.7%; in assay [3], -25%; in assay [4], -83.5%. Besides, in assay [2], the Potency was 27.1 µM (active).

On to `CC(C)C[C@H](C(=O)O)c1cc(-c2ccc(C(F)(F)F)cc2)cc(-c2ccc(C(F)(F)F)cc2)c1`, for which the activity in assay [1] is -6.76%; in assay [3], -40.6%; in assay [4] it was -16.1%. Moreover, the Potency in assay [2] was 48.2 µM (active).

As for `N#Cc1ccc(COC[C@H]2O[C@@H](n3c(NCc4ccc(Cl)c(Cl)c4)nc4c(N)ncnc43)[C@H](O)[C@@H]2O)cc1`, the activity in assay [1] was -4.68%; in assay [3], -79.6%; in assay [4], -74.2%. In assay [2], the Potency is 23.5 µM (active).

As to `C=C1C(=O)O[C@@H]2C=C(COC(C)=O)CC/C=C(\CO)CC[C@@H]12`, the activity in assay [1] was -83.7%; in assay [3], 2.08%; in assay [4] it was 0.0072%. Further, the activity change, negative = inhibition in assay [2] stood at 2.22%.

As for `COc1cc(N2CCC(N)CC2)ccc1Nc1ncc(Cl)c(-c2c[nH]c3ccccc23)n1`, the activity in assay [1] is -32.1%; in assay [3], -35.8%; in assay [4], -27%. Moreover, the Potency in assay [2] is 24.1 µM (active).

For the molecule `Fc1ccc(N2CCCCC2)c(NC(=S)c2ccncc2)c1`, the activity was -6% in assay [1], -9.58% in assay [3] and -11.8% in assay [4]. In addition, in assay [2], the activity change, negative = inhibition came out at 2.26%.

Consider `CC(C)(C)c1ccc(C(=O)Nc2cc(Cl)c(Br)cc2C(=O)O)cc1`, for which the activity in assay [1] is -14%; in assay [3], -40.5%; in assay [4] it was -22%. In addition, in assay [2], the activity change, negative = inhibition is -8.07%.

As to `Cc1cc(NC(=O)NCCN2CCC(O)(Cc3ccccc3)CC2)c2ccccc2n1`, the activity is -2.12% in assay [1], 2.4% in assay [3] and 0.991% in assay [4]. Moreover, the activity change, negative = inhibition in assay [2] worked out at 0%.

Consider `Cn1cc(-c2ccc(F)c(C(F)(F)F)c2)nc1C1CCN(c2ncnc3[nH]ncc23)CC1`, for which the figures for the activity in assay [1], in assay [3] and in assay [4] were 2.12%, -37.5% and -1.21%, respectively. For the same molecule, in assay [2], the activity change, negative = inhibition came to 1.12% [at 9.47 µM].

As to `CC1(C)CCC(C)(C)c2cc(C#Cc3ccc(C(=O)O)cc3)ccc21`, the activity in assay [1] is -0.825%; in assay [3], -63%; in assay [4], -5.22%. Moreover, the activity change, negative = inhibition in assay [2] was found to be 0%.

On to `CC(C)(O)C(=O)N1CCN(c2ccc(C(F)(F)F)c(C3=C(c4c[nH]c5ccccc45)C(=O)NC3=O)c2)CC1`, for which the values for the activity in assay [1], in assay [3] and in assay [4] were -37.9%, -37% and -34.7%, respectively. Also, the Potency in assay [2] was 30.4 µM (active).

Values taken from PubChem BioAssay (NCATS).
